These results are taken from PubChem BioAssay.

One may read the viability as a read-out of living cells in per cent, often relative to untreated cells. The term inhibition denotes the change of the read-out against control, counted positive when it falls.

Calls of active or inactive are those of the source. Rule as the data show it: active = inhibition above about 31%; inactive = the rest.

One assay is described as follows: reversal of MRP1-mediated doxorubicin resistance, pilot screen, H69AR cells, doxorubicin co-treatment (AID 601). As to conditions: H69AR cells, CellTiter-Glo, 72 h; compound alone cytotoxicity; at 10 µM. (In general: Cellular ATP, detected with luciferase, serves as a proxy for viable cell number.)
In the case of `CCC(=O)Nc1c2c(nn1-c1ccccc1C)CSC2`, the viability stood at 102%.

In the case of `CCOC(=O)C1CCN(C(=O)COc2ccc(Cl)cc2Cl)CC1`, the viability is 96.2%.

For `CC1CC(=O)C2=C(C1)OC(N)=C(C#N)C2c1coc2ccccc2c1=O` (stereo not given), the viability worked out at 97.3%.

Consider `CN(C1CCS(=O)(=O)C1)S(=O)C12CC3CC(CC(C3)C1)C2` (stereo not given), for which the viability came out at 99.9%.

With `S=c1[nH]nc(Cc2ccccc2)n1-c1ccccc1`, the viability amounted to 92.9%.

In the case of `Cc1cccc(Cc2nnc(NC(=O)c3cccc(S(=O)(=O)N4CCOCC4)c3)s2)c1`, the viability amounted to 79.2%.

For the compound `COC(=O)[C@H](C)NC(=O)Nc1cc(OC)ccc1OC`, the viability worked out at 75.1%.

`COc1ccccc1NC(=O)C1=C(C)Nc2nnnn2C1c1ccccc1OC` (stereo not given): the viability was found to be 98.9%.

For the compound `Cn1c(CNc2nc(-c3ccccc3)cs2)nnc1SCC(=O)N1CCc2ccccc21`, the viability is 93.3%.

For the compound `CCOC(=O)N1CCN(C(=O)c2n[nH]c(=O)c3ccccc23)CC1`, the viability is 91.6%.

Regarding `O=C(CN1CCCN(S(=O)(=O)c2ccc(Br)cc2)CC1)Nc1ccc2cn[nH]c2c1`, the viability was 7.15%.

For `O=C(OCc1ccccc1F)c1ccc2c(c1)OCCO2`, the viability was 92%.

Take `CCN(CC)S(=O)(=O)c1ccc2c(c1)nc(SCC(=O)NC1CC1)n2-c1ccccc1OC`: the viability amounted to 91.3%.

For `CCC(Sc1nc2sc(C(=O)OC)c(C)c2c(=O)n1N)C(=O)NCC1CCCO1` (stereo not given), the viability came out at 82.2%.

Consider `O=C(COc1ccccc1)Nc1ccc(-c2nnc(-c3ccco3)o2)cc1`, for which the viability turned out to be 95.5%.

In the case of `O=C(CSc1nnnn1C1CCCC1)Nc1cccc(NC(=O)c2ccco2)c1`, the viability worked out at 110%.

Turning to `CCCCCc1c(O)nc(SCC(=O)NCC2CCCO2)[nH]c1=O` (stereo not given), the viability was determined as 105%.

Turning to `c1ccc(N=P(c2nc3ccccc3o2)(N2CCOCC2)N2CCOCC2)cc1`, the viability worked out at 91.4%.

As for `Cc1nn(S(=O)(=O)N2CCCCC2)c(C)c1Br`, the viability worked out at 102%.

On to `Cc1cc2oc(=O)cc(C)c2c(=O)o1`, for which the viability is 108%.

`N#CCCn1ccc(NC(=O)c2ccc(Cl)cc2)n1`: the viability turned out to be 97%.

As to `S=c1[nH]nc(-c2ccco2)n1-c1cccc2ccccc12`, the viability stood at 96.9%.

Consider `CCOC(=O)c1c(-c2ccc(C)o2)csc1NC(=O)COC(=O)c1cccs1`, for which the viability stood at 84.4%.

As to `CCOc1cc2[nH]c(=O)n(CCCCC(=O)N3CCCCCC3)c(=O)c2cc1OCC`, the viability turned out to be 76.8%.

As to `Clc1ccc(-n2ncc3c(NCCCn4ccnc4)ncnc32)cc1`, the viability was found to be 93.5%.

As to `COc1ccc(OC)c(C2C3=C(CCCC3=O)Nc3c2c(=O)n(C)c(=O)n3C)c1` (stereo not given), the viability turned out to be 102%.

Regarding `COc1ccc(NC(=O)CN2CCN(CC(=O)Nc3cc(OC)cc(OC)c3)CC2)cc1`, the viability was 83.1%.

`Clc1cc2c(c(Cn3cnc4ccccc43)c1)OCOC2`: the viability was found to be 98%.

Consider `N#Cc1c2n(c(=S)n(-c3ccccn3)c1=O)CCCCC2`, for which the viability was determined as 86%.

In the case of `N#Cc1c(NC(=O)c2ccc(Br)o2)n(-c2ccccc2)c2nc3ccccc3nc12`, the viability was determined as 85.2%.

`COCCn1nnnc1C(c1ccc(OC)cc1)N1CCN(c2ccccc2F)CC1` (stereo not given): the viability was determined as 89.7%.

Regarding `COc1cc(-c2nnc(SCc3c(F)cccc3Cl)o2)cc(OC)c1OC`, the viability was 85.2%.

`COC(=O)Cc1c(C)nc2nc(-c3ccco3)[nH]n2c1=O`: the viability was determined as 98.7%.

Turning to `CCOC(=O)CSc1nc2cccnc2n1-c1ccc(F)cc1`, the viability came to 102%.

Consider `COCCn1c(NCc2ccc(C)cc2)nc2c1c(=O)[nH]c(=O)n2C`, for which the viability is 107%.

Take `Clc1ccc2nc(N3CCCCC3)[nH]c2c1`: the viability is 91.9%.

As for `Cc1nnc(C)c2c(C)n(-c3ccc(Br)cc3)c(C)c12`, the viability is 104%.

As for `O=C(NCC(F)(F)F)N1CCOCC1`, the viability worked out at 100%.

For `O=C(O)CC1SC(=Nc2cccc(C(F)(F)F)c2)NC1=O` (stereo not given), the viability stood at 103%.

In the case of `COc1ccc2c(c1)OC(O)(C(F)F)CC2=O` (stereo not given), the viability is 93.5%.

The nature of a further assay: 384-well plate pilot, post-Golgi transport modulator project, inhibition of yeast transport mutant growth (AID 636). As to conditions: absorbance 615 nm, about 18 h, stronger effect = higher value.
Take `CCC(=O)Nc1c2c(nn1-c1ccccc1C)CSC2`: the inhibition is -4.42% (inactive).

Take `CCOC(=O)C1CCN(C(=O)COc2ccc(Cl)cc2Cl)CC1`: the inhibition is -3.64% (inactive).

Regarding `CC1CC(=O)C2=C(C1)OC(N)=C(C#N)C2c1coc2ccccc2c1=O` (stereo not given), the inhibition was -7.33% (inactive).

For the compound `CN(C1CCS(=O)(=O)C1)S(=O)C12CC3CC(CC(C3)C1)C2` (stereo not given), the inhibition is -5.75% (inactive).

On to `S=c1[nH]nc(Cc2ccccc2)n1-c1ccccc1`, for which the inhibition is -4.1% (inactive).

On to `Cc1cccc(Cc2nnc(NC(=O)c3cccc(S(=O)(=O)N4CCOCC4)c3)s2)c1`, for which the inhibition was -1.82% (inactive).

For the compound `COC(=O)[C@H](C)NC(=O)Nc1cc(OC)ccc1OC`, the inhibition is -2.34% (inactive).

For the compound `COc1ccccc1NC(=O)C1=C(C)Nc2nnnn2C1c1ccccc1OC` (stereo not given), the inhibition is -4.16% (inactive).

`Cn1c(CNc2nc(-c3ccccc3)cs2)nnc1SCC(=O)N1CCc2ccccc21`: the inhibition is -1.62% (inactive).

Consider `CCOC(=O)N1CCN(C(=O)c2n[nH]c(=O)c3ccccc23)CC1`, for which the inhibition is -1.6% (inactive).

For `O=C(CN1CCCN(S(=O)(=O)c2ccc(Br)cc2)CC1)Nc1ccc2cn[nH]c2c1`, the inhibition is -2.37% (inactive).

Regarding `O=C(OCc1ccccc1F)c1ccc2c(c1)OCCO2`, the inhibition was -5.47% (inactive).

For the compound `CCN(CC)S(=O)(=O)c1ccc2c(c1)nc(SCC(=O)NC1CC1)n2-c1ccccc1OC`, the inhibition is -5.81% (inactive).

Take `CCC(Sc1nc2sc(C(=O)OC)c(C)c2c(=O)n1N)C(=O)NCC1CCCO1` (stereo not given): the inhibition is -6.49% (inactive).

On to `O=C(COc1ccccc1)Nc1ccc(-c2nnc(-c3ccco3)o2)cc1`, for which the inhibition was -6.97% (inactive).

Take `O=C(CSc1nnnn1C1CCCC1)Nc1cccc(NC(=O)c2ccco2)c1`: the inhibition is -0.39% (inactive).

Regarding `CCCCCc1c(O)nc(SCC(=O)NCC2CCCO2)[nH]c1=O` (stereo not given), the inhibition is 0% (inactive).

As to `c1ccc(N=P(c2nc3ccccc3o2)(N2CCOCC2)N2CCOCC2)cc1`, the inhibition was -4.27% (inactive).

Turning to `Cc1nn(S(=O)(=O)N2CCCCC2)c(C)c1Br`, the inhibition was -1.41% (inactive).

For the compound `Cc1cc2oc(=O)cc(C)c2c(=O)o1`, the inhibition was 2.5% (inactive).

As for `N#CCCn1ccc(NC(=O)c2ccc(Cl)cc2)n1`, the inhibition is -5.27% (inactive).

Take `S=c1[nH]nc(-c2ccco2)n1-c1cccc2ccccc12`: the inhibition is -0.54% (inactive).

Regarding `CCOC(=O)c1c(-c2ccc(C)o2)csc1NC(=O)COC(=O)c1cccs1`, the inhibition is 1.3% (inactive).

As to `CCOc1cc2[nH]c(=O)n(CCCCC(=O)N3CCCCCC3)c(=O)c2cc1OCC`, the inhibition was -3.29% (inactive).

With `Clc1ccc(-n2ncc3c(NCCCn4ccnc4)ncnc32)cc1`, the inhibition was -5.6% (inactive).

Turning to `COc1ccc(OC)c(C2C3=C(CCCC3=O)Nc3c2c(=O)n(C)c(=O)n3C)c1` (stereo not given), the inhibition is -2.24% (inactive).

On to `COc1ccc(NC(=O)CN2CCN(CC(=O)Nc3cc(OC)cc(OC)c3)CC2)cc1`, for which the inhibition is -3.77% (inactive).

Take `Clc1cc2c(c(Cn3cnc4ccccc43)c1)OCOC2`: the inhibition is -3.33% (inactive).

Regarding `N#Cc1c2n(c(=S)n(-c3ccccn3)c1=O)CCCCC2`, the inhibition is 2.99% (inactive).

Regarding `N#Cc1c(NC(=O)c2ccc(Br)o2)n(-c2ccccc2)c2nc3ccccc3nc12`, the inhibition is -5.73% (inactive).

As to `COCCn1nnnc1C(c1ccc(OC)cc1)N1CCN(c2ccccc2F)CC1` (stereo not given), the inhibition was -2.6% (inactive).

Consider `COc1cc(-c2nnc(SCc3c(F)cccc3Cl)o2)cc(OC)c1OC`, for which the inhibition is -4.19% (inactive).

As for `COC(=O)Cc1c(C)nc2nc(-c3ccco3)[nH]n2c1=O`, the inhibition was -2.76% (inactive).

As to `CCOC(=O)CSc1nc2cccnc2n1-c1ccc(F)cc1`, the inhibition is -4.8% (inactive).

Regarding `COCCn1c(NCc2ccc(C)cc2)nc2c1c(=O)[nH]c(=O)n2C`, the inhibition is -2.27% (inactive).

On to `Clc1ccc2nc(N3CCCCC3)[nH]c2c1`, for which the inhibition was -7.84% (inactive).

`Cc1nnc(C)c2c(C)n(-c3ccc(Br)cc3)c(C)c12`: the inhibition is -7.07% (inactive).

Turning to `O=C(NCC(F)(F)F)N1CCOCC1`, the inhibition is -6.71% (inactive).

Take `O=C(O)CC1SC(=Nc2cccc(C(F)(F)F)c2)NC1=O` (stereo not given): the inhibition was -1.45% (inactive).

For `COc1ccc2c(c1)OC(O)(C(F)F)CC2=O` (stereo not given), the inhibition was -1.04% (inactive).
